{"source": "PubChem BioAssay AID2314", "about": "(National Center for Advancing Translational Sciences (NCATS), 2010)", "note": "The whole screen tested about 300,000 compounds, of which about 37,000 (12%) were called active. This excerpt belongs to a sample that is enriched for actives. A number with no mark means an inactive call. Rule as the data show it: active = max response mostly above about 13% (no sharp cut-off); inactive = mostly below about 14%.", "data": [{"assay": "Cycloheximide Counterscreen for Small Molecule Inhibitors of Shiga Toxin; also: read at 38.3 µM for the half of the compounds with a filed dose; 0% is about no effect", "conditions": "cell reporter, cycloheximide protein synthesis inhibition counterscreen; hits give high values", "values": [{"smiles": "COc1cc2ccccc2cc1C(=O)N(CCN(C)C)c1nc2c(F)cccc2s1", "max response": "-3.64%"}, {"smiles": "COc1ccc(CCNC(=O)C(=O)Nc2ccc3nc4n(c(=O)c3c2)CCCCC4)cc1OC", "max response": "-0.998%"}, {"smiles": "Cc1ccc(CNC(=O)Cn2c(=O)c3sccc3n(Cc3cccc([N+](=O)[O-])c3)c2=O)cc1", "max response": "3.82%"}, {"smiles": "Cc1ccc(C(C)(C)C)c(OCCCCN2CCCC2)c1", "max response": "-1.44%"}, {"smiles": "COc1ccc(CNC(=O)C(C)NCc2ccccc2Cl)cc1", "note": "(configuration not stated)", "max response": "-2.73%"}, {"smiles": "Cc1cc(C(=O)NC2CC(C)(C)Cc3c2cnn3-c2ccccc2)n[nH]1", "note": "(configuration not stated)", "max response": "3.28%"}, {"smiles": "O=S(=O)(NCc1cccnc1)c1ccc(Br)s1", "max response": "-6.09%"}, {"smiles": "COc1ccc(NS(=O)(=O)c2ccc(F)cc2F)cn1", "max response": "-4.72%"}, {"smiles": "Cc1ccc(-c2noc(-c3ccccc3C(=O)NCC3CCCO3)n2)cc1", "note": "(configuration not stated)", "max response": "27.2% (active)"}, {"smiles": "CC(C)(C)NC(=O)c1cc(NC(=O)c2ccco2)cc(NC(=O)c2ccco2)c1", "max response": "-2.77%"}, {"smiles": "CCn1c(SCC(=O)NC2=NCCS2)nnc1C(C)NC(=O)c1ccccc1F", "note": "(configuration not stated)", "max response": "-2.33%"}, {"smiles": "Cc1cc(/C=N/NC(=O)c2cccnc2)c(C)n1CC(C)C", "max response": "42.1% (active)"}, {"smiles": "Cc1ccccc1OCCC(=O)OCC(=O)NC(C)c1ccccc1", "note": "(configuration not stated)", "max response": "1.95%"}, {"smiles": "O=C(COC(=O)Cc1ccccc1)Nc1ccc(F)cc1", "max response": "-1.31%"}, {"smiles": "CC(NC(=O)C1CCCN(S(=O)(=O)c2ccc(-n3cnnn3)cc2)C1)c1ccc(F)cc1", "note": "(configuration not stated)", "max response": "1.89%"}, {"smiles": "CC(Oc1ccc(F)cc1)C(=O)N1CCN(c2ncccn2)CC1", "note": "(configuration not stated)", "max response": "-2.63%"}, {"smiles": "Cc1ccc(CS(=O)(=O)c2ncc(Cl)c(C(=O)Nc3nnc(C)s3)n2)cc1", "max response": "66% (active)"}, {"smiles": "CCOC(=O)c1c(S(=O)(=O)Nc2cccc(Cl)c2)c(C)n(C)c1C", "max response": "5.3%"}, {"smiles": "COc1ccccc1CC(=O)Nc1ccc(F)cc1F", "max response": "-2.45%"}, {"smiles": "COc1ccc(/C(C)=N/N2CCOCC2)c(O)c1", "max response": "26.7% (active)"}, {"smiles": "Cn1nc(-c2ccccc2)c2cc([N+](=O)[O-])ccc21", "max response": "1.38%"}, {"smiles": "Cn1cnnc1SCC(=O)NNC(=O)COc1ccc(Br)cc1", "max response": "-2.49%"}, {"smiles": "Cc1cc(C)cc(NC(=S)NCCc2c[nH]c3ccccc23)c1", "max response": "-3.82%"}, {"smiles": "COCCn1c(SCC(=O)Nc2ccccc2F)nc2c(c1=O)SCC2", "max response": "8.88%"}, {"smiles": "CCN(CC)S(=O)(=O)c1ccc(NC(=O)c2cnc(C)cn2)cc1", "max response": "0.654%"}, {"smiles": "CCOCCCNC(=O)C(NC(=O)c1ccc(=O)[nH]c1)c1ccc(C)cc1", "note": "(configuration not stated)", "max response": "-5.76%"}, {"smiles": "CN(C(=O)CN1C(=O)/C(=C/c2ccc(Cl)cc2)SC1=S)C1CCS(=O)(=O)C1", "note": "(configuration not stated)", "max response": "-10.5%"}, {"smiles": "Cc1cc(C(=O)N/N=C/c2cc([N+](=O)[O-])cc(C)c2O)n[nH]1", "max response": "4.92%"}, {"smiles": "Cc1ccc(Nc2ncnc3c2cnn3C)c(C)c1", "max response": "1.06%"}, {"smiles": "COC(=O)C1(C)NC(c2ccc(F)cc2)C2C(=O)N(c3ccccc3)C(=O)C21", "note": "(configuration not stated)", "max response": "-1.89%"}, {"smiles": "CCN(CC)c1ccc(/C=N/NC(=O)c2cnccn2)c(O)c1", "max response": "28.1% (active)"}, {"smiles": "COCC(=O)N1CCc2ccc(NC(=O)c3ccccc3Cl)cc2C1", "max response": "-1.85%"}, {"smiles": "Cc1ccc(Nc2nc(C)cc(C)c2C(N)=O)cc1", "max response": "-4.97%"}, {"smiles": "Cc1ccc(NC(=O)Cn2nnc(C(=O)NCc3ccco3)c2N)c(C)c1", "max response": "9.89%"}, {"smiles": "Cc1ccc(C)c(N2CCN(C(=O)CCCCCn3c(=S)[nH]c4ccc(N5CCOCC5)cc4c3=O)CC2)c1", "max response": "9.94%"}, {"smiles": "O=C(NCc1ccco1)c1cc2sccc2n1Cc1ccc(F)cc1", "max response": "45.3% (active)"}, {"smiles": "Cc1ccc(S(=O)(=O)NCC(=O)N(CC(=O)NC(C)(C)C)Cc2cccs2)cc1", "max response": "0.104%"}, {"smiles": "CCCc1nc(SCC(=O)N2CCCC2)c2c(=O)n(C)c(=O)n(C)c2n1", "max response": "-1.08%"}, {"smiles": "Cc1ccc(-c2noc(CCC(=O)Nc3ccccc3N3CCN(C)CC3)n2)cc1", "max response": "3.85%"}, {"smiles": "O=C(N/N=C/c1sc(N2CCCCC2)nc1-c1cccs1)c1cccnc1", "max response": "20.6% (active)"}, {"smiles": "O=C(C1CCC1)N1CCN(c2ccccc2)CC1", "max response": "-0.903%"}, {"smiles": "CCCCNS(=O)(=O)c1ccc2nc(SCC(=O)Nc3cc(C)cc(C)c3)[nH]c2c1", "max response": "-6.32%"}, {"smiles": "CCS(=O)(=O)c1cc([N+](=O)[O-])c(Sc2ccccc2N)s1", "max response": "52.5% (active)"}, {"smiles": "COc1ccc([C@H]2[C@H](C(C)=O)N3N=Cc4ccccc4C3C23C(=O)OC(C)(C)OC3=O)cc1", "note": "(some centres not stated)", "max response": "12.2%"}, {"smiles": "O.O.O.O=S(=O)([O-])OC[C@H]1O[C@@H](O[C@]2(COS(=O)(=O)[O-])O[C@H](OS(=O)(=O)[O-])[C@@H](OS(=O)(=O)[O-])[C@@H]2OS(=O)(=O)[O-])[C@H](OS(=O)(=O)[O-])[C@@H](OS(=O)(=O)[O-])[C@@H]1OS(=O)(=O)[O-].[Al]", "max response": "-3.55%"}, {"smiles": "Cc1nn(-c2ccccc2)c(NC(=O)c2cccs2)c(-c2ccc(Cl)cc2)c1=O", "max response": "-4.56%"}, {"smiles": "CCOC(=O)c1[nH]c2c(c1C)C(=O)CC(c1ccc(N(C)C)cc1)C2", "note": "(configuration not stated)", "max response": "25.5% (active)"}, {"smiles": "CCCOc1cccc(C(=O)Nc2ccccc2C(=O)N2CCN(C)CC2)c1", "max response": "-0.829%"}, {"smiles": "Cn1cc(CCC(=O)N2CCCC(C(=O)c3ccc(C(C)(C)C)cc3)C2)cn1", "note": "(configuration not stated)", "max response": "7.09%"}, {"smiles": "CC1CCCN(CCCNC(=O)CN2C(=O)COc3ccc(S(=O)(=O)N4CCOCC4)cc32)C1", "note": "(configuration not stated)", "max response": "-6.25%"}, {"smiles": "CN1C(=O)c2ccc(NC(=O)C3CCCCC3)cc2C1=O", "max response": "1.88%"}, {"smiles": "COc1ccccc1NC(=O)C1CCN(C(=O)c2ccc(C(C)(C)C)cc2)CC1", "max response": "-1.21%"}, {"smiles": "Clc1cccc(N=C2NN=C(c3ccc4c(c3)OCCO4)CS2)c1", "max response": "74.7% (active)"}, {"smiles": "CCOC(=O)C1=C(CN2CCCCCC2)NC(=O)NC1c1cccc([N+](=O)[O-])c1", "note": "(configuration not stated)", "max response": "-4.55%"}, {"smiles": "O=C(CSc1nnc(-c2ccco2)n1Cc1ccccc1)NC(=O)NCc1ccco1", "max response": "9.36%"}, {"smiles": "CCN(CC)C(=O)N1CCN(C(=O)c2ccc(C)cn2)CC1", "max response": "27.2% (active)"}, {"smiles": "Cc1ccc2c(c1)NCC(C(=O)NC1CCC(C)CC1)O2", "note": "(configuration not stated)", "max response": "41.1% (active)"}, {"smiles": "O=C(Nn1c(SCc2ccc([N+](=O)[O-])cc2)nc2ccccc2c1=O)c1ccc(F)cc1", "max response": "116% (active)"}, {"smiles": "CC1CCCCC1NC(=O)CO/N=C/c1ccc(OC(F)F)cc1", "note": "(configuration not stated)", "max response": "1.26%"}, {"smiles": "Cc1sc2ncn(CC(=O)NCCN(C)C)c(=O)c2c1S(=O)(=O)N1CCC(C)CC1", "max response": "7.86%"}, {"smiles": "CN1CCN(/N=C/c2c[nH]c3ccccc23)CC1", "max response": "0.776%"}, {"smiles": "CC(C)CNS(=O)(=O)c1ccc(OCC(=O)Nc2ccc3c(c2)OCO3)c(Cl)c1", "max response": "5.31%"}, {"smiles": "Cc1ccc(N)cc1-n1c(C)ccc1C", "max response": "23.9% (active)"}, {"smiles": "S=c1[nH]nc(-c2cccnc2)n1/N=C/C(Cl)=C\\c1ccccc1", "max response": "-2.93%"}, {"smiles": "COc1ccc2oc(=O)c(C(=O)NCc3ccccn3)cc2c1", "max response": "30.2% (active)"}, {"smiles": "CC(=NC1CCN(Cc2ccccc2)CC1)c1c(O)[nH]c(=O)[nH]c1=O", "max response": "-1.74%"}, {"smiles": "CC(=O)Nc1ccc(-c2nc3ccccc3o2)cc1", "max response": "35.3% (active)"}, {"smiles": "CC(NC(=S)Nc1ccccc1)C1COc2ccccc2O1", "note": "(configuration not stated)", "max response": "-3.29%"}, {"smiles": "Cc1ccc(-c2ccnc3[nH]n(-c4ccccc4)c(=O)c23)cc1", "max response": "4.53%"}, {"smiles": "O=C(NC(Cc1c[nH]c2ccccc12)C(=O)N/N=C/c1ccc(Br)cc1)c1cccs1", "note": "(configuration not stated)", "max response": "1.73%"}, {"smiles": "COc1cc(/C=N/O)ccc1OCc1ccc([N+](=O)[O-])cc1", "max response": "88.7% (active)"}, {"smiles": "CCn1c(=O)c(=O)[nH]c2c(=O)oc3ccc(S(=O)(=O)Nc4ccc(OC)cc4)cc3c21", "max response": "-4.34%"}, {"smiles": "CCN(CC)/[N+]([O-])=N/Oc1cc(O/[N+]([O-])=N/N2CCCC2CO)c([N+](=O)[O-])cc1[N+](=O)[O-]", "note": "(configuration not stated)", "max response": "-2.07%"}, {"smiles": "O=C(Nc1ccccc1)c1ccc(NC(=O)c2cccs2)cc1", "max response": "-4.38%"}, {"smiles": "O=C(Nc1ccc(F)cc1)N1CCN(c2ccc(F)cc2)CC1", "max response": "1.7%"}, {"smiles": "CN(C)S(=O)(=O)c1ccc(N/C=C(\\[N+](=O)[O-])S(=O)(=O)c2ccccc2)cc1", "max response": "-2.27%"}, {"smiles": "O=C(CCc1ccccc1)NCc1cccnc1", "max response": "1.47%"}, {"smiles": "COc1cc(NC(=O)c2ccc(-c3csc(C)n3)cc2)c(OC)cc1Cl", "max response": "-4.02%"}, {"smiles": "O=C(CN1C(=O)c2ccccc2S1(=O)=O)NC1CCCCC1", "max response": "3.93%"}, {"smiles": "Cc1c(NC(=O)Nc2ccccc2)cccc1[N+](=O)[O-]", "max response": "-0.54%"}, {"smiles": "COc1ccc(CC(=O)Nc2cc(S(=O)(=O)N3CCCCC3)ccc2N2CCN(C)CC2)cc1", "max response": "-2.16%"}, {"smiles": "Cc1ccc(-n2c(-c3ccc(Cl)cc3)n[nH]c2=S)cc1", "max response": "-1.99%"}, {"smiles": "COc1ccc(C(=O)NC2CC(C)(C)NC(C)(C)C2)cc1OC", "max response": "-1.7%"}, {"smiles": "Cc1cccc(N(C)C(=O)CN2C(=O)COc3ccc(S(=O)(=O)N4CCCCCC4)cc32)c1", "max response": "-2.56%"}, {"smiles": "Cc1cc(C)n2nc(CNS(=O)(=O)c3c(F)c(F)c(F)c(F)c3F)nc2n1", "max response": "1.02%"}, {"smiles": "CCOC(=O)N1CCN(S(=O)(=O)c2ccc(Br)cc2)CC1", "max response": "-0.649%"}, {"smiles": "O=S(=O)(NC1CCCCC1N1CCC(O)CC1)c1ccc(Cl)cc1", "note": "(configuration not stated)", "max response": "-0.643%"}, {"smiles": "COCCN1C(=O)C(=O)/C(=C(/O)c2ccc(S(=O)(=O)N3CCOCC3)cc2)C1c1ccc(O)c(OC)c1", "note": "(configuration not stated)", "max response": "-5.59%"}, {"smiles": "O=C(CCC1CCN(C(=O)c2cccc(Cl)c2F)CC1)Nc1ccccc1", "max response": "3.41%"}, {"smiles": "CC(=O)N1c2ccccc2N(Cc2ccc([N+](=O)[O-])cc2)C(=O)C1(C)C", "max response": "10.6%"}, {"smiles": "CCOC(=O)c1ccc(NC(=O)Cn2nnc(-c3ccc(C)cc3)n2)cc1", "max response": "-3.53%"}, {"smiles": "CC(C)(C)c1ccc(CN2C(=O)c3ccccc3S2(=O)=O)cc1", "max response": "17.5% (active)"}, {"smiles": "CCOc1ccccc1/C=N/NC(=O)CNC(=O)COc1ccccc1", "max response": "8.7%"}, {"smiles": "CC1CCCCC1NC(=O)/C(C#N)=C/C=C/c1ccccc1[N+](=O)[O-]", "note": "(configuration not stated)", "max response": "32.9% (active)"}, {"smiles": "O=C1C=C(c2ccc(Cl)cc2)C(=O)N1Nc1ccccc1", "max response": "-6.32%"}, {"smiles": "CN1/C(=C\\C(=O)c2cccnc2Cl)C(C)(C)c2ccccc21", "max response": "17.7% (active)"}, {"smiles": "COc1ccc(CCNC2=CC(=O)CC(C)(C)C2)cc1", "max response": "17%"}]}]}
